Only some compounds are listed: those with a hit (about 2.3% of all), similar ones and a draw of the others.
CHRM1 agonist – human M1 muscarinic receptor agonists, primary screen, Fluo-8 calcium fluorescence, CHO-K1 cells, HTS; Muscarinic acetylcholine receptor M1 (Homo sapiens), P11229; CHO-K1 hM1, agonist mode; 0% DMSO, 100% acetylcholine EC100; activation, % at 3 µM; hit rate 0.33% among 360,000; AID 588814, 2011;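 active = activation above the run's mean compound activation plus 3 SD, cut at about 16% in these data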;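 note: peak over basal fluorescence ratio within a 140 s kinetic read after compound addition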
Target sequence (P11229 whole entry, looked up): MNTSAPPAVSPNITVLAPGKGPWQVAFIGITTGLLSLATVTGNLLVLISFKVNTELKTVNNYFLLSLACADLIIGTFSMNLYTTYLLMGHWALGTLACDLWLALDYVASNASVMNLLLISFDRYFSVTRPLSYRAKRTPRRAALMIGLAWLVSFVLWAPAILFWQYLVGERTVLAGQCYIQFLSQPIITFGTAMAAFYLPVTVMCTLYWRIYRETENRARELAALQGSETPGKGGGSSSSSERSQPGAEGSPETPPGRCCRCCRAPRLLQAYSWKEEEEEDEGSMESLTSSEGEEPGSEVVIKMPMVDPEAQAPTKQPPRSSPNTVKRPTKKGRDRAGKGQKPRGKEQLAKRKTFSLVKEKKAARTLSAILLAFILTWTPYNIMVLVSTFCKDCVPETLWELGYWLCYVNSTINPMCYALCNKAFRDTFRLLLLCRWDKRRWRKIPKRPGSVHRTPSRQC
CHO-K1 Ca antag – nonselective inhibitor or artifact in parental CHO-K1 cells; ATP-induced calcium, Fluo-8 fluorescence; inhibition, % at 3 µM; hit rate 0.6% among 360,000;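 active = inhibition above a per-plate cutoff, the plate's mean sample inhibition plus 3 SD, cut at about 24% in these data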;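 note: 0% = DMSO plus EC80 ATP and 100% = DMSO alone without ATP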
M1 PAM – human M1 muscarinic receptor positive allosteric modulators, primary screen, CHO-K1 cells, Fluo-8 calcium fluorescence, 1536-well. Muscarinic acetylcholine receptor M1 (Homo sapiens), P11229. CHO-K1 hM1, ACh EC20; 0% = ACh EC20, 100% = maximal ACh. activation, % at 3 µM. hit rate 0.088% among 360,000; in the data active = activation above about 19%, passing the limit was not always enough
M1 ag parental – counter-screen for M1 agonists: effect in parental CHO-K1 cells; Fluo-8 calcium fluorescence; scaled to maximal ATP response, vehicle zero; AID 602248, 2012; hit rate 0.48% among 360,000; activation, % at 3 µM; in the data active = activation above about 15%;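 note: untransfected CHO-K1 host cells lacking M1 receptor as counterscreen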
M1 PAM parental – nonselective calcium activators in parental CHO-K1 cells, primary screen, counter-screen for M1 PAM project, cell-based, Fluo-8 calcium fluorescence, full deck, 1536-well. activation, % at 3 µM. AID 602247, 2012. hit rate 0.02% among 360,000. ATP EC20; 0% at ATP EC20, 100% at ATP max;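 active = activation above the run cutoff, the mean activation of all test compounds plus 3 SD, cut at about 40% in these data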;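 note: peak over basal fluorescence ratio in a 140 s read after ATP addition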
M1 antag – human M1 muscarinic receptor antagonists, primary screen, CHO-K1 cells, Fluo-8 calcium fluorescence, 1536-well; hit rate 1.3% among 360,000; inhibition, % at 3 µM; CHO-K1 hM1, ACh EC80 antagonist; AID 588852, 2011;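 active = percent inhibition above its own plate's cutoff, namely the mean of that plate's compound wells plus 3 SD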;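 note: peak over basal fluorescence ratio during 140 s after agonist addition; 0% = ACh EC80 plus DMSO and 100% = DMSO alone without agonist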
An asterisk follows results filed as active.

SMILES	CHRM1 agonist	CHO-K1 Ca antag	M1 PAM	M1 ag parental	M1 PAM parental	M1 antag
COC(=O)Nc1ccc2c(c1)N(C(=O)CCCl)c1ccccc1S2	-4.8	-11.9	3.7	2.0	8.0	-11.7
O=[N+]([O-])c1ccc(N2CCN(Cc3ccccc3)CC2)c2c1no[n+]2[O-]	1.1	10.5	-25.4	19.0*	7.3	34.8*
O=C1c2cccc3c(N4CCCCC4)ccc(c23)C(=O)N1CCO	12.2	0.7	3.2	16.5*	1.4	0.5
CCOc1cc(-c2nc3ccccn3c2NCC2CCCO2)ccc1O (stereo not drawn)	2.1	14.8	-13.4	5.0	6.8	23.7*
CCCN1C(=O)S/C(=C/c2ccc(N3CCOCC3)o2)C1=O	18.0*	3.4	-3.7	8.3	15.2	7.0
CCOC(=O)c1sc(NC(=O)c2ccc(S(=O)(=O)N(CC)CC)cc2)nc1C	-0.9	0.8	3.5	0.7	0.2	-3.0
Cc1ccc2nc(C(C)(C)C)c(Cc3cccc(Cl)c3)n2c1	-8.4	4.3	-25.9	-0.5	-10.2	69.6*
CC(C)CC1=NN2C(=N)/C(=C\c3coc4ccccc4c3=O)C(=O)N=C2S1	125.2*	44.9*	-30.8	100.2*	-13.9	45.1*
Cc1ccc([N+](=O)[O-])cc1NC(=O)Nc1cccc(F)c1	3.5	25.7*	-20.6	13.1	-22.2	34.0
COc1cc(C=NNc2nc3c([nH]2)c(=O)n(C)c(=O)n3C)ccc1O	-2.4	-12.3	-2.0	-0.3	4.4	-0.5
Cc1ccc(S(=O)(=O)NC(=O)NCc2ccccc2)cc1	-2.5	28.2*	-5.6	-0.3	-8.5	11.3
CC(C)(C)OC(=O)CNC(=O)c1nc[nH]c1C(=O)NCc1ccccc1	-0.7	-12.9	6.2	2.2	18.1	-3.1
C[C@H]1CN([C@@H](C)CO)C(=O)CCCn2nncc2CO[C@@H]1CN(C)Cc1ccc(-c2ccccc2)cc1	-4.6	2.6	-26.0	5.5	3.7	37.1*
CCc1ccccc1NC(=O)N1CCc2ccccc2C1	1.0	2.8	4.2	19.2*	-0.5	-2.5
O=C1C2C3c4ccccc4C(c4ccccc43)C2C(=O)N1c1nc(-c2ccccc2)cs1 (stereo not drawn)	0.0	4.7	20.1*	0.1	-2.4	-6.0
CC(C)CC(=O)NC(=S)Nc1ccc(NC(=O)c2ccco2)cc1	-1.7	-11.4	5.2	4.9	23.7	-4.0
CCSc1nc2c(c(=O)n(C)c(=O)n2C)n1Cc1ccc(Cl)cc1	-3.5	-15.3	-3.4	1.3	21.6	-5.8
Cc1nc2nc(SCC(=O)NCCCN3CCCCC3)nn2c(C)c1Cc1ccccc1	-11.2	-2.5	-18.0	0.3	-6.2	13.7
Cc1ccc(S(=O)(=O)N(C)C[C@H]2OCc3cnnn3CCCC(=O)N([C@@H](C)CO)C[C@H]2C)cc1	-4.8	-3.4	1.2	0.4	8.8	3.5
CCc1ccc(OCC(=O)Nc2ccncc2)cc1	2.5	22.4	-10.9	16.8*	-9.8	22.4
CCCCN(CC)C(=O)c1cc2cc3ccc(OC)cc3nc2o1	-0.7	25.1*	5.1	0.8	-19.6	-7.6
Cc1ccc([N+](=O)[O-])cc1N=Cc1ccc(Br)s1	-2.7	-6.0	-3.0	0.1	4.8	11.4
COc1ccc(NS(=O)(=O)c2ccc3c(c2)N(C(C)=O)CCS3)cc1	3.7	23.5	-8.1	16.9*	-15.9	5.3
Cc1cccc(NC(=O)CN2C(=O)c3ccccc3S2(=O)=O)n1	0.9	14.7	-6.9	0.1	-30.4	17.3
CCOc1cc(C(=O)N2CCCN(C)CC2)cc(OCC)c1OCC	-4.0	-2.1	12.3	-0.7	7.1	-14.9
SMILES	CHRM1 agonist	CHO-K1 Ca antag	M1 PAM	M1 ag parental	M1 PAM parental	M1 antag
O=C(Nc1ccccc1)N1CCN(c2nc(-c3ccccc3)ns2)CC1	2.9	18.0	-16.5	10.1	-24.9	32.3*
CNc1ncc(Cc2ccccc2)s1	-6.2	24.2*	7.3	-0.5	-13.9	-6.9
O=C(CCCCCn1c(=S)[nH]c2cc3c(cc2c1=O)OCO3)N1CCN(Cc2ccccc2)CC1	-4.9	4.8	-6.6	1.6	-3.6	18.6
Cc1ccc(C(=O)Nc2cccc3[nH]c(C(F)(F)F)nc23)cc1	0.9	-0.9	4.5	16.7*	0.4	-10.5
CCn1nnnc1NCc1ccc(SC)cc1	-8.5	-2.4	-0.3	0.3	14.5	-5.2
CN=c1scc(C)n1/N=C/c1cc(Br)c(O)c(OC)c1	-4.6	-11.7	5.4	0.2	7.9	-9.0
CCN(CCO)Cc1csc2c(Br)cccc12	-3.6	-16.4	23.1*	0.9	18.1	-41.4
CC(=O)c1c(N2CCCC2)nc(=S)n(-c2ccccc2)c1C	-11.9	-17.9	-33.8	-0.4	10.1	74.8*
COc1cc(/C=N/NC(=O)CSc2nc3ccccc3n2C)cc(OC)c1OC	-5.9	-12.9	9.4	1.9	25.7	-11.5
CC(C)Nc1ccc(Nc2ccnc3cc4ccccc4cc23)cc1	-6.6	-7.4	-3.7	0.4	5.1	-9.4
CC(=O)c1cn(CCOc2cc(C)ccc2C)c2ccccc12	2.4	14.5	-9.9	4.8	4.5	26.0*
CCN(CC)CCNC(=O)c1ccc(NC(=O)c2ccccc2-c2ccc(C(F)(F)F)cc2)cc1	-10.8	-7.2	-31.0	4.0	10.3	101.1*
CCOc1ccc(N2C(=O)/C(=C/c3ccco3)N(C)C2=S)cc1	-2.3	26.7*	-7.9	-1.0	-16.9	13.0
CC1(C)C(=O)Nc2ccccc2N1C(=O)COC(=O)c1cc(S(C)(=O)=O)ccc1Cl	-1.1	-12.9	6.0	1.6	-10.0	-5.1
Cc1noc(/C=C/N(C)C)c1S(=O)(=O)N(C)Cc1ccc(F)cc1	-1.1	-1.3	-4.2	0.0	15.6	14.8
COc1ccc(CCNc2nc(-c3cccnc3)nc3ccccc23)cc1OC	-7.6	22.5	-13.3	6.6	-5.5	24.6*
c1ccc(COc2ccc(CN3CCN(c4ccccn4)CC3)cc2)cc1	-5.8	16.9	-21.8	-0.2	-5.3	32.5*
O=C(O)C(C(O)c1ccc([N+](=O)[O-])cc1)[n+]1ccccc1 (stereo not drawn)	-13.8	-11.1	-2.7	1.2	12.8	5.8
CCN(CC)CC#CCC1(O)c2ccccc2-c2ccccc21	-10.2	-13.2	-24.4	1.0	5.6	25.8*
CCc1ccc(C(=O)CN2C(=O)NC(C)(CCc3ccccc3)C2=O)cc1 (stereo not drawn)	-7.5	-8.0	1.9	-0.7	1.4	3.7

Screening results as filed in PubChem.
